Test results taken from PubChem BioAssay AID1159580 (chemical genetic matrix, 2015).
Screen size: about 5,500 compounds; about 2,000 (36%) were called active. Roughly 18% stayed inconclusive and do not appear here. Rule as the data show it: active = normalized growth mostly below about 0.91 (no sharp cut-off); inconclusive = no clear call, values can overlap the other calls; inactive = mostly above about 0.92. Some of the results follow.

Experiment: chemical genetic growth profiling, strain panel (AID 1159580);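 also: tested at 20 µM; growth read once vehicle control cultures reached saturation at 30 °C; 1 = growth at the plate median or of vehicle wells; lower values mean less growth of the strain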
Settings: growth OD

Measured: normalized growth

C[C@]12CCC3C(CC[C@]4(O)C[C@@H](O)CC[C@]34C=O)[C@@]1(O)CCC2C1=CC(=O)OC1 (stereo partly specified)
inactive: S. cerevisiae deletion strains, locus YJR066W, strain TOR1, stronger effect = lower value 0.934 | S. cerevisiae deletion strains, locus YKL009W, strain mrt4, stronger effect = lower value 0.978 | S. cerevisiae deletion strains, locus YKL068W, stronger effect = lower value 0.966 | S. cerevisiae deletion strains, locus YKL085W, strain MDH1 (second series), stronger effect = lower value 0.978 | S. cerevisiae deletion strains, locus YKL085W, strain MDH1, stronger effect = lower value 0.978 | S. cerevisiae deletion strains, locus YKL160W, strain elf1, stronger effect = lower value 0.972 | S. cerevisiae deletion strains, locus YKL190W, strain CNB1, stronger effect = lower value 0.997 | S. cerevisiae deletion strains, locus YKR001C, strain vps1, stronger effect = lower value 0.986 | S. cerevisiae deletion strains, locus YKR026C, strain gcn3, stronger effect = lower value 0.988 | S. cerevisiae deletion strains, locus YKR091W, strain srl3, stronger effect = lower value 0.981 | S. cerevisiae deletion strains, locus YLL001W, strain dnm1, stronger effect = lower value 0.975 | S. cerevisiae deletion strains, locus YLL026W, stronger effect = lower value 0.986 | S. cerevisiae deletion strains, locus YLL041C, strain sdh2, stronger effect = lower value 0.967 | S. cerevisiae deletion strains, locus YLR027C, strain aat2, stronger effect = lower value 0.958 | S. cerevisiae deletion strains, locus YLR039C, strain RIC1, stronger effect = lower value 0.975 | S. cerevisiae deletion strains, locus YLR058C, strain SHM2, stronger effect = lower value 0.989 | S. cerevisiae deletion strains, locus YLR102C, strain apc9, stronger effect = lower value 0.978 | S. cerevisiae deletion strains, locus YLR113W, strain HOG1, stronger effect = lower value 0.983 | S. cerevisiae deletion strains, locus YLR221C, strain rsa3, stronger effect = lower value 1 | S. cerevisiae deletion strains, locus YLR258W, strain gsy2, stronger effect = lower value 0.965 | S. cerevisiae deletion strains, locus YLR262C, strain YPT6 (second series), stronger effect = lower value 0.957 | S. cerevisiae deletion strains, locus YLR262C, strain YPT6, stronger effect = lower value 0.918 | S. cerevisiae deletion strains, locus YLR268W, strain sec22, stronger effect = lower value 0.979 | S. cerevisiae deletion strains, locus YLR320W, strain mms22, stronger effect = lower value 1.05 | S. cerevisiae deletion strains, locus YLR330W, strain CHS5, stronger effect = lower value 0.983 | S. cerevisiae deletion strains, locus YLR342W, strain FKS1 (second series), stronger effect = lower value 1.01 | S. cerevisiae deletion strains, locus YLR342W, strain FKS1, stronger effect = lower value 0.976 | S. cerevisiae deletion strains, locus YLR357W, strain rsc2, stronger effect = lower value 0.998 | S. cerevisiae deletion strains, locus YLR370C, strain arc18, stronger effect = lower value 0.999 | S. cerevisiae deletion strains, locus YLR371W, strain rom2, stronger effect = lower value 0.963 | S. cerevisiae deletion strains, locus YLR384C, strain iki3, stronger effect = lower value 1 | S. cerevisiae deletion strains, locus YLR418C, strain cdc73, stronger effect = lower value 0.95 | S. cerevisiae deletion strains, locus YML016C, strain PPZ1, stronger effect = lower value 0.99 | S. cerevisiae deletion strains, locus YML032C, strain rad52, stronger effect = lower value 0.976 | S. cerevisiae deletion strains, locus YML120C, strain ndi1, stronger effect = lower value 0.954 | S. cerevisiae deletion strains, locus YML124C, strain tub3, stronger effect = lower value 0.987 | S. cerevisiae deletion strains, locus YMR058W, strain fet3, stronger effect = lower value 0.969 | S. cerevisiae deletion strains, locus YMR078C, strain ctf18, stronger effect = lower value 0.965 | S. cerevisiae deletion strains, locus YMR125W, strain sto1, stronger effect = lower value 0.96 | S. cerevisiae deletion strains, locus YMR129W, stronger effect = lower value 0.982 | S. cerevisiae deletion strains, locus YMR205C, strain PFK2, stronger effect = lower value 0.881 | S. cerevisiae deletion strains, locus YMR231W, strain pep5, stronger effect = lower value 0.999 | S. cerevisiae deletion strains, locus YMR307W, strain GAS1, stronger effect = lower value 0.919 | S. cerevisiae deletion strains, locus YNL067W, strain RPL9B, stronger effect = lower value 1.01 | S. cerevisiae deletion strains, locus YNL071W, strain lat1, stronger effect = lower value 0.958 | S. cerevisiae deletion strains, locus YNL183C, strain NPR1, stronger effect = lower value 0.952 | S. cerevisiae deletion strains, locus YNL209W, strain ssb2, stronger effect = lower value 0.974 | S. cerevisiae deletion strains, locus YNL233W, strain BNI4, stronger effect = lower value 1.03 | S. cerevisiae deletion strains, locus YNL248C, strain rpa49, stronger effect = lower value 0.943 | S. cerevisiae deletion strains, locus YNL250W, strain rad50, stronger effect = lower value 0.968 | S. cerevisiae deletion strains, locus YNL271C, strain bni1, stronger effect = lower value 0.981 | S. cerevisiae deletion strains, locus YNL298W, strain CLA4, stronger effect = lower value 0.964 | S. cerevisiae deletion strains, locus YNL307C, strain MCK1, stronger effect = lower value 0.983 | S. cerevisiae deletion strains, locus YNL322C, strain KRE1 (second series), stronger effect = lower value 0.975 | S. cerevisiae deletion strains, locus YNL322C, strain KRE1, stronger effect = lower value 0.99 | S. cerevisiae deletion strains, locus YNR049C, strain mso1, stronger effect = lower value 0.971 | S. cerevisiae deletion strains, locus YNR052C, strain pop2, stronger effect = lower value 0.977 | S. cerevisiae deletion strains, locus YOL012C, strain htz1 1.05 | S. cerevisiae deletion strains, locus YOL147C, strain pex11, stronger effect = lower value 0.981 | S. cerevisiae deletion strains, locus YOR001W, strain rrp6, stronger effect = lower value 1.01 | S. cerevisiae deletion strains, locus YOR061W, strain CKA2, stronger effect = lower value 0.963 | S. cerevisiae deletion strains, locus YOR069W, strain VPS5, stronger effect = lower value 0.984 | S. cerevisiae deletion strains, locus YOR070C, strain gyp1, stronger effect = lower value 0.998 | S. cerevisiae deletion strains, locus YOR080W, strain dia2, stronger effect = lower value 0.988 | S. cerevisiae deletion strains, locus YOR083W, strain WHI5, stronger effect = lower value 0.939 | S. cerevisiae deletion strains, locus YOR106W, strain vam3, stronger effect = lower value 0.9 | S. cerevisiae deletion strains, locus YOR136W, strain idh2, stronger effect = lower value 0.981 | S. cerevisiae deletion strains, locus YOR144C, strain elg1, stronger effect = lower value 0.985 | S. cerevisiae deletion strains, locus YOR184W, strain ser1, stronger effect = lower value 0.975 | S. cerevisiae deletion strains, locus YOR231W, strain MKK1, stronger effect = lower value 1 | S. cerevisiae deletion strains, locus YOR265W, strain rbl2, stronger effect = lower value 0.975 | S. cerevisiae deletion strains, locus YOR270C, strain vph1, stronger effect = lower value 0.997 | S. cerevisiae deletion strains, locus YOR290C, strain snf2, stronger effect = lower value 0.894 | S. cerevisiae deletion strains, locus YOR316C, strain cot1, stronger effect = lower value 0.982 | S. cerevisiae deletion strains, locus YPL051W, strain arl3, stronger effect = lower value 0.995 | S. cerevisiae deletion strains, locus YPL055C, strain LGE1, stronger effect = lower value 1 | S. cerevisiae deletion strains, locus YPL078C, strain atp4, stronger effect = lower value 0.942 | S. cerevisiae deletion strains, locus YPL106C, strain sse1, stronger effect = lower value 0.871 | S. cerevisiae deletion strains, locus YPL240C, strain hsp82, stronger effect = lower value 0.988 | S. cerevisiae deletion strains, locus YPL256C, strain CLN2, stronger effect = lower value 0.974 | S. cerevisiae deletion strains, locus YPR119W, strain clb2, stronger effect = lower value 0.983 | S. cerevisiae deletion strains, locus YPR141C, strain kar3, stronger effect = lower value 0.982 | S. cerevisiae deletion strains, locus YPR163C, strain tif3, stronger effect = lower value 0.967 | S. cerevisiae deletion strains, locus YPR167C, strain met16, stronger effect = lower value 0.975 | S. cerevisiae deletion strains, strain wtn01, stronger effect = lower value 1.01 | S. cerevisiae strains, strain wild type, stronger effect = lower value 0.981
